Among the data in ChEMBL document CHEMBL1961873, “Compounds: GSK PKIS; Assays: Nanosyn kinase panel” (2012) are inhibition values, retold here.

Structures are written as SMILES.

Assay [1] has as its target CDK3/Cyclin E (Homo sapiens) (UniProt P24864+Q00526). Particulars: at 1 µM.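 Note: each figure is a mean percent inhibition of the CDK3/cyclin E complex.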
Assay [2] addresses Cyclin-dependent kinase 4 (Homo sapiens) (UniProt P11802). Particulars: at 0.1 µM.
The target is the same in assay [3]. Particulars: at 1 µM.
Assay [4] addresses Cyclin-dependent kinase 5 (Homo sapiens) (UniProt Q00535). Particulars: at 0.1 µM.
Assay [5] has the same target. Particulars: at 1 µM.
In assay [6] the target is Cyclin-dependent kinase 6 (Homo sapiens) (UniProt Q00534). Conditions: at 0.1 µM.
For assay [7] the target is unchanged. Particulars: at 1 µM.
In assay [8] the target is Dual specificity protein kinase CLK2 (Homo sapiens) (UniProt P49760). Conditions: at 0.1 µM.
The target is the same in assay [9]. Particulars: at 1 µM.
Assay [10] addresses Dual specificity protein kinase CLK3 (Homo sapiens) (UniProt P49761). Conditions: at 0.1 µM.

Chain of Dual specificity protein kinase CLK3 (Homo sapiens) (P49761 whole entry, looked up): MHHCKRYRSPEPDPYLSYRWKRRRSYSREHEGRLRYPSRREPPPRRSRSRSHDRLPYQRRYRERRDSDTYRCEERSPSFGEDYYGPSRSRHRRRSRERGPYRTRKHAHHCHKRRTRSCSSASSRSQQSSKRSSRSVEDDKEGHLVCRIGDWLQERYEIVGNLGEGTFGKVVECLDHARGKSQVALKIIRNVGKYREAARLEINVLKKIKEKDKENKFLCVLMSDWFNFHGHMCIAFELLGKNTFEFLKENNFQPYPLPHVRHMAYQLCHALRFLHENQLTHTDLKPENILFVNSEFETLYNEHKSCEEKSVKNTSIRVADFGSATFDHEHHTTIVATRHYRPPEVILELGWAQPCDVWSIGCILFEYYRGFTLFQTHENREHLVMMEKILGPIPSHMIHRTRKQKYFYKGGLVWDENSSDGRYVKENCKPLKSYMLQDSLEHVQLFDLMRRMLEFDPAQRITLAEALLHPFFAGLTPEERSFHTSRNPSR
Chain of Dual specificity protein kinase CLK2 (Homo sapiens) (P49760 whole entry, looked up): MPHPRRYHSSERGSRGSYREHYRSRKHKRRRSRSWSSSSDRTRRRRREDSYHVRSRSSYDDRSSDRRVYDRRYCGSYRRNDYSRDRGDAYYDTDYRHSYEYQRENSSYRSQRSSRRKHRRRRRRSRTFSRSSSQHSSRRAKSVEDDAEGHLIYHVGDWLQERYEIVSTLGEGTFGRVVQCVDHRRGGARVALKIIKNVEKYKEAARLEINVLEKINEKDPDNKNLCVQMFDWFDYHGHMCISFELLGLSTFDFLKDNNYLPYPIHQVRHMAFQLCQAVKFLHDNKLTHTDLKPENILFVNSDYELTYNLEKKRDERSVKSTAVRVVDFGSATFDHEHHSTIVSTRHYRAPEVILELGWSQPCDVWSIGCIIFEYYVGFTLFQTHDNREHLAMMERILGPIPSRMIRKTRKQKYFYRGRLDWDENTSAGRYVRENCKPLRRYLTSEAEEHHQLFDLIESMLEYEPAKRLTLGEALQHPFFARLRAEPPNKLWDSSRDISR
Chain of Cyclin-dependent kinase 4 (Homo sapiens) (P11802 whole entry): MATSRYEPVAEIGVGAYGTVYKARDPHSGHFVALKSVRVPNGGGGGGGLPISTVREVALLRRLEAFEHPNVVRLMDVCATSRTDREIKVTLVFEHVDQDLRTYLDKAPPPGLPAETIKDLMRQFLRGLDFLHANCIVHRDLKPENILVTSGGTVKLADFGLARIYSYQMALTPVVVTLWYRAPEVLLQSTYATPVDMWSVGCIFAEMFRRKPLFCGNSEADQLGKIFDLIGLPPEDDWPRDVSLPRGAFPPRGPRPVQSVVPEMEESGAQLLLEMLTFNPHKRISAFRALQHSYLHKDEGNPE
Chain of Cyclin-dependent kinase 6 (Homo sapiens) (Q00534 whole entry): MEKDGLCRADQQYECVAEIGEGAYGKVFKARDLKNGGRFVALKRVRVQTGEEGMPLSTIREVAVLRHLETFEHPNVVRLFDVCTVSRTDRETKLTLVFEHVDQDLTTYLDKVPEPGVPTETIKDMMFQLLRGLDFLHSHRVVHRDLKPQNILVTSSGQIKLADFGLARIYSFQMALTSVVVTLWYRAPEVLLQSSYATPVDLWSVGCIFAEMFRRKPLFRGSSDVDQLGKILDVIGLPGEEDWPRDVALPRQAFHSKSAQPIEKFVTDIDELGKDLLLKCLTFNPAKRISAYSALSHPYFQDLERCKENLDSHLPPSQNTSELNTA
Chain of Cyclin-dependent kinase 5 (Homo sapiens) (Q00535 whole entry, looked up): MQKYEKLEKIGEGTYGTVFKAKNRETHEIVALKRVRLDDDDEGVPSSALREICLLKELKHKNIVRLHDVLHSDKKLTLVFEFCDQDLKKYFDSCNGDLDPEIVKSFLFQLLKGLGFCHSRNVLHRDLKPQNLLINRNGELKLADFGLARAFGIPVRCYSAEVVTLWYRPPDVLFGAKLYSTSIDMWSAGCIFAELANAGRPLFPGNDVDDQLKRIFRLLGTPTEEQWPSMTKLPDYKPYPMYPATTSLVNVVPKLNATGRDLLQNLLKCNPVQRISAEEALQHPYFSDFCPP
Chain of CDK3/Cyclin E (Homo sapiens) (P24864 whole entry, looked up): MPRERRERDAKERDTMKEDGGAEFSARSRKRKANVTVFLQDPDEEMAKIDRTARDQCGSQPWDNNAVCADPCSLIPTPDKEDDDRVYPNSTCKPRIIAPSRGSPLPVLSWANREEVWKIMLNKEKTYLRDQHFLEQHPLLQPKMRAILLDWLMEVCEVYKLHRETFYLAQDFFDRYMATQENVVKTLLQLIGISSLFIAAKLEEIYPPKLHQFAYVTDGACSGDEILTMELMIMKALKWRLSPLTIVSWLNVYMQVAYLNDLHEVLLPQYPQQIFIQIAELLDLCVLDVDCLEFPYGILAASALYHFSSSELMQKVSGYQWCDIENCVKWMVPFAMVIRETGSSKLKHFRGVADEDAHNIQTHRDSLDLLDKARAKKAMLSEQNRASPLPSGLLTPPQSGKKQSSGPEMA
Chain of CDK3/Cyclin E (Homo sapiens) (Q00526 whole entry, looked up): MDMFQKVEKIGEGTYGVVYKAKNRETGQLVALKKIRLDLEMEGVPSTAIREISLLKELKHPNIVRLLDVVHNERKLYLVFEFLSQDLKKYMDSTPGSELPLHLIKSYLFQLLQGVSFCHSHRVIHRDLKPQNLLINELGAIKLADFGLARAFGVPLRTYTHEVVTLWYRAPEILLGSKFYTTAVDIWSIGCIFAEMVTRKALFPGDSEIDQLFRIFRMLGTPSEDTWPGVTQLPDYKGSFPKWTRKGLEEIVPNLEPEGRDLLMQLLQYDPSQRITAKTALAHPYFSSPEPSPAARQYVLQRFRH

With `CN1CCC(C(=O)Nc2n[nH]c3nnc(-c4ccccc4)cc23)CC1`, the inhibition (usually the relative decrease from the control value, in per cent) in assay [1] amounted to 5.97%; in assay [2] it was 8.86%; in assay [3], 29.4%; in [4] it was 1.11%; in [5], 3.61%; in [6], 7.11%. Further, the inhibition in assay [7] stood at 21.4%; in [8], 1.34%; in assay [9], 2.3%; in [10], 1.91%.
With `Cc1ccc(NC(=O)c2ccnc(N3CCCC3)c2)cc1-c1ccc(C(=O)NCC2CC2)cc1`, the inhibition is -0.38% in assay [1]; 0.83% in assay [2]; 4.63% in assay [3]; 2.54% in assay [4]; 3.21% in assay [5]; -7.97% in assay [6]. Further, the inhibition in assay [7] is -0.52%; in assay [8], 3.05%; in assay [9], 1.8%; in assay [10] it was -1.85%.
`COc1ccc2cc(-c3c(-c4ccncc4)nc(-c4ccc([S+](C)[O-])cc4)n3C)ccc2c1` (centres undefined): the inhibition is -0.42% in [1]; 2.74% in assay [2]; 2.79% in assay [3]; 0.96% in [4]; 1.53% in assay [5]; -3.35% in [6]. In addition, the inhibition was -1.41% in assay [7], 0.22% in assay [8], 1.33% in assay [9] and 0.91% in [10].
With `[O-][S+]1CCN(Cc2ccc(-c3ccc4ncnc(Nc5ccc(OCc6ccccc6)c(F)c5)c4c3)o2)CC1`, the inhibition in assay [1] was -0.37%; in [2], 1.78%; in assay [3], 2.34%; in assay [4] it was 0.47%; in assay [5], 0.42%; in assay [6] it was -2.8%. Besides, the inhibition in assay [7] was -0.74%; in [8], 1.05%; in [9], 0.69%; in [10], 0.9%.
As for `CCCN1CCC=C(c2ccc(Nc3nc(Nc4ccccc4C(N)=O)c4cc[nH]c4n3)c(C)c2)C1`, the inhibition in assay [1] stood at 4.3%; in assay [2], 4.35%; in assay [3] it was 10.9%; in [4], 1.88%; in assay [5], 9.85%; in assay [6] it was 0.69%. Besides, the inhibition in [7] is 5.64%; in [8], 38.2%; in assay [9], 88.9%; in assay [10], -0.17%.
With `Fc1cccc(COc2ccc(Nc3ncnc4cc(-c5ccc[nH]5)sc34)cc2Cl)c1`, the inhibition was -1.23% in assay [1]; -1.38% in assay [2]; 1.79% in assay [3]; -2.8% in assay [4]; -0.09% in [5]; -9.87% in [6]. Further, the inhibition in [7] was -4.56%; in assay [8], 0.06%; in assay [9], -0.33%; in assay [10], -2.46%.
On to `Cn1cc(C=C2C(=O)Nc3cccnc32)c2ccccc21`, for which the inhibition in assay [1] came to 3.36%; in assay [2], 4.89%; in [3], 11%; in [4] it was 5.57%; in [5], 7.28%; in [6] it was 1.04%. For the same compound, the inhibition in assay [7] stood at 8.56%; in [8], 3.28%; in [9], 13.7%; in assay [10], 0.62%.
Consider `CS(=O)(=O)CCN(CC#N)Cc1ccc(-c2ccc3ncnc(Nc4ccc(OCc5cccc(F)c5)c(Cl)c4)c3c2)o1`, for which the inhibition was -2.66% in assay [1]; -2.96% in assay [2]; -1.43% in assay [3]; -3.58% in assay [4]; -2.47% in [5]; -5.97% in assay [6]. Further, the inhibition in [7] was -4.69%; in [8], 1.05%; in assay [9], 0.64%; in assay [10], -3.63%.
For `CCN1CCC(CC(=O)Nc2n[nH]c3nc(-c4cccs4)c(Br)cc23)CC1`, the inhibition in assay [1] is 9.52%; in assay [2], 5.84%; in assay [3], 37%; in assay [4], 0.96%; in assay [5], 2.52%; in assay [6] it was 30.9%. Besides, the inhibition in assay [7] is 70.8%; in assay [8] it was -1.44%; in [9], 2.75%; in [10], 0.48%.
As to `COc1ccc(COc2ccc(Cc3cnc(N)nc3N)cc2OC)cc1`, the inhibition in [1] turned out to be 1.92%; in assay [2], 1.7%; in assay [3], 3.6%; in [4] it was 2.15%; in assay [5] it was 2.03%; in assay [6], 1.93%. Moreover, the inhibition in assay [7] was 3.33%; in assay [8], 2.03%; in [9], 1.66%; in [10], -0.25%.
Regarding `Cc1cc(O)cc(C)c1/C=C/c1cncc(-c2nn[nH]n2)c1`, the inhibition in assay [1] is -2.12%; in assay [2] it was -0.96%; in assay [3] it was 0%; in assay [4], -3.06%; in assay [5], -3.35%; in assay [6] it was -6.34%. The results for the inhibition in assay [7], in [8] and in assay [9] were -0.68%, 2.78% and 1.31%, respectively.
For the compound `Nc1nc(-c2ccccn2)c(-c2ccc3ncccc3n2)s1`, the inhibition in [1] is 0.5%; in [2], 3.41%; in assay [3], 4.48%; in assay [4] it was 1.28%; in [5], 2.86%; in assay [6], 6.73%. The inhibition in [7] is 7.75%; in assay [8], -0.01%; in assay [9], 0.69%; in assay [10], 2.95%.
`Cc1cccc(-c2n[nH]cc2-c2ccc3ncccc3n2)n1`: the inhibition was -2.25% in assay [1]; -0.55% in assay [2]; 2.39% in [3]; -0.23% in [4]; 0.38% in [5]; -3.86% in assay [6]. Further, the inhibition in assay [7] was 0.55%; in assay [8], -0.31%; in assay [9] it was 3.44%; in assay [10], 0.37%.
On to `COc1ccccc1Nc1ncc(-c2ccccc2)o1`, for which the inhibition in assay [1] was -1.14%; in assay [2] it was 0.89%; in [3], 2.21%; in [4], 0.04%; in assay [5] it was 1.68%; in [6] it was -0.22%. The inhibition was -0.99% in [7], 0.98% in assay [8], 0.86% in assay [9] and 1.23% in [10].
With `CN(C)c1cc2c(Nc3ccc4nc(Cc5ccccc5)[nH]c4c3)ncnc2cn1`, the inhibition in [1] is -2.11%; in [2] it was 3.33%; in [3], 3.46%; in [4], 1.02%; in assay [5], 1.2%; in [6] it was 1.12%. Further, the inhibition in assay [7] came to 3.91%; in assay [8] it was 2.08%; in assay [9] it was 1.7%; in [10], 2.14%.
On to `CCCN1CCC(Oc2cc(Nc3nc(Nc4cccc(F)c4C(N)=O)c4cc[nH]c4n3)c(OC)cc2Cl)CC1`, for which the inhibition came to 1.54% in assay [1]; 0.37% in assay [2]; 3.08% in assay [3]; 0.2% in assay [4]; 0.45% in [5]; 0.9% in assay [6]. The inhibition in assay [7] came to 2.04%; in assay [8], 9.9%; in assay [9] it was 49.3%; in assay [10], 0.11%.
Regarding `O=C1NC(=O)C(N2CCc3ccccc32)=C1c1ccc(Cl)cc1`, the inhibition in [1] was 0.23%; in [2], 3.68%; in assay [3] it was 5.74%; in assay [4] it was 2.06%; in [5], 2.74%; in assay [6] it was -3.76%. The inhibition was 5.39% in assay [7], -0.03% in [8], 0.46% in assay [9] and 2.68% in assay [10].
